TIM10 inh: TIM10 yeast growth inhibition; S. cerevisiae TIM10 strain growth, BacTiter-Glo luminescence, 24 h; inhibition, % at 10 µM; hit rate 1.4% among 330,000;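 active means inhibition of 40% or more at the single tested concentration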;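 further: wild-type TIM10 isogenic control strain grown at permissive 25 °C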
NALP1 inh: blocks the NALP1 inflammasome reconstituted in yeast | hit rate 0.61% among 280,000 | inhibition, % at 10 µM | S. cerevisiae NALP1/ASC/caspase-1 growth, X-gal OD620, 72 h; in the data active means inhibition mostly above about 24%, no sharp cut-off; inactive means mostly below about 32%
tim10-1 inh: growth inhibitors of tim10-1 mutant yeast; S. cerevisiae tim10-1 ts strain growth, BacTiter-Glo, 24 h; inhibition, % at 20 µM; hit rate 2.2% among 330,000; AID 463190;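 active means inhibition of at least 40%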;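 further: mutant grown at 25 °C; 0% = DMSO wells with yeast and 100% = wells holding no yeast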
V-ATPase pH: yeast V-ATPase proton transport regulation by pHLuorin; response, % at 10 µM; S. cerevisiae, pHLuorin cytosolic pH fluorescence; hit rate 0.37% among 350,000; in the data active means response mostly above about 7.3%, no sharp cut-off; inactive means mostly below about 5.4%; further: actives read high
NALP3 yeast inh: blocks the NALP3 inflammasome reconstituted in yeast. Yeast reconstituted NLRP3/ASC/caspase-1, beta-gal luminescence, 24 h. inhibition, % at 10 µM. hit rate 0.39% among 330,000;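 active means inhibition of 50% or more; inactive means inhibition below 50%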;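 further: plate controls were induced DMSO wells for no effect and uninduced yeast grown without galactose for full effect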
tim23-1 inh: tim23-1 yeast growth inhibition; S. cerevisiae tim23-1 growth, BacTiter-Glo luminescence, 24 h; inhibition, % at 20 µM; hit rate 1.3% among 330,000;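 active means growth inhibition of the mutant yeast at or above 50%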;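 further: temperature-sensitive mutant grown at 25 °C; plate controls were DMSO-treated mutant yeast for no effect and medium wells lacking yeast for full effect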
NALP3 yeast conf: NALP3 inhibition confirmation in yeast | shares compounds with NALP3 yeast inh | AID 435006 | inhibition, % at 10 µM | yeast expressing human NALP3, luminescence | hit rate 81% among 1,300; in the data active means inhibition above about 48%
Casp1 ASC ctr: active in yeast caspase-1-ASC counter-screen for NALP3 inhibitors. hit rate 66% among 1,000. inhibition, % at 10 µM. yeast expressing Caspase-1-ASC, luminescence counter screen. shares compounds with NALP3 yeast inh
NALP3 yeast rt: retest-confirmed inhibitor of NALP3 in yeast. shares compounds with NALP3 yeast inh. yeast expressing human NALP3, luminescence read-out. inhibition, % at 10 µM. hit rate 53% among 1,000. AID 488794
tim10-1 conf: tim10-1 yeast growth inhibition, confirmed. shares compounds with tim10-1 inh. AID 463213. inhibition, % at 20 µM. hit rate 56% among 7,400. S. cerevisiae tim10-1 ts strain growth, BacTiter-Glo, 24 h;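 active means inhibition of yeast growth at or above a set limit in either of two repeat tests at 20 µM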;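 further: tim10-1 mutant grown at permissive 25 °C to find synthetic lethal compounds; 0% = DMSO yeast wells and 100% = medium wells without yeast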
tim10 confirm: confirmation of TIM10 yeast growth inhibitors. shares compounds with TIM10 inh. S. cerevisiae tim10 strain growth, BacTiter-Glo luminescence, 24 h. inhibition, % at 10 µM. hit rate 63% among 4,600;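 active means inhibition of yeast growth at or above a set limit in either of two replicates at 10 µM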;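 further: this counterscreen used the strain with wild-type TIM10; 0% = yeast with DMSO and 100% = medium wells lacking yeast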
tim23-1 confirm: tim23-1 yeast growth inhibition, confirmed; hit rate 83% among 4,400; AID 463218; S. cerevisiae tim23-1 growth, BacTiter-Glo luminescence, 24 h; inhibition, % at 20 µM; shares compounds with tim23-1 inh;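 active means inhibition above about 39% in either of two replicate wells at 20 µM, limit read from the data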;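 further: temperature-sensitive tim23-1 mutant grown at 25 °C; 0% = DMSO wells with yeast and 100% = medium wells without yeast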
Numbers without * were called inactive; x = no result shown. Rows were chosen to be rich in hits. Some 4.2% of all compounds tested hit in one or more screens of this group. Unless noted, no stated cut-off is given here; in the data, active means inhibition above about 50%; inactive means the rest.

SMILES	TIM10 inh	NALP1 inh	tim10-1 inh	V-ATPase pH	NALP3 yeast inh	tim23-1 inh	NALP3 yeast conf	Casp1 ASC ctr	NALP3 yeast rt	others
C=CC(=O)NCNC(=O)C=C	1	x	2	3	5	11	x	x	x
Cc1c2ccncc2c(C)c2c1[nH]c1ccccc12	57*	95*	63*	-2	82*	56*	93*	72*	40	tim10-1 conf=31;tim10 confirm=70*;tim23-1 confirm=62*
CN1CCc2cc3c(c4c2C1Cc1ccccc1-4)OCO3 (centres undefined)	28	22	33	0	39	67*	x	x	x	tim23-1 confirm=67*
CCN(CC)P(=S)(c1c(C)nc2ccccn12)c1c(C)nc2ccccn12	7	-16	-8	8	17	28	x	x	x
C[C@]12CCC3C(CC[C@H]4C[C@H](O)CC[C@]34C)C1[C@@H](O)C[C@@H]2O (some centres undefined)	-15	x	-13	1	31	0	x	x	x
C[C@@H]1CN(C2CCC(C#N)(c3ccc(F)cc3)CC2)CC[C@]1(C(=O)O)c1ccccc1 (some centres undefined)	4	x	-10	-3	9	-15	x	x	x
O=C(O)CCn1cc(C=C2C(=O)NC(=O)NC2=O)c(-c2ccc(Br)cc2)n1	8	23	14	-2	-3	5	x	x	x
COc1ccc(-n2c(O)c(C=NCCN3CCN(C(C)=O)CC3)c(=O)[nH]c2=S)cc1	1	6	-3	-1	53*	5	67*	29	36
Cc1ccccc1CN1CCN(C(=O)Cc2ccccc2)CC1	-10	8	7	-1	7	12	x	x	x
CC(C)c1ccc(C2NCc3ccccc3-n3cccc32)cc1 (centres undefined)	5	38*	34	-2	64*	34	40	60*	58*
CC(C)C(=O)c1cn(Cc2ccc(C#N)cc2)c2ccccc12	41*	-97	25	-3	-17	18	x	x	x	tim10 confirm=8
COc1ccccc1-n1c(/C=C/c2ccc(O)cc2)nc2ccccc2c1=O	23	19	30	0	-19	20	x	x	x
O=c1c2ccccc2nc(/C=C/c2ccc(F)cc2)n1-c1ccccn1	13	-8	7	x	6	12	x	x	x
CS(=O)(=O)N1Cc2cnnn2-c2ccccc2C1C#N (centres undefined)	x	x	x	-3	x	x	x	x	x
CC1CCN(c2cc(Br)c([N+](=O)[O-])cc2F)CC1	-10	x	15	-5	68*	19	73*	77*	58*
O=C1N[C@H](Cc2ccccc2)C(=O)N2[C@@H]3[C@H](C[C@@H]12)c1ccccc1N3OOSc1ccccc1	41*	x	31	4	13	24	x	x	x	tim10 confirm=25
CC(=O)OC1(c2ccccc2)CCN(C)CC1(C)C (centres undefined)	12	-1	18	-4	20	0	x	x	x
CC[C@]12CC[C@H](O)CC1=CCC1C2CC[C@]2(C)C(=O)CCC12 (some centres undefined)	-21	x	-16	x	67*	-60	60*	x	x
CN1CCCN(C(=O)COc2ccccc2)CC1	5	27	3	-2	-1	-7	x	x	x
O=C(Nc1cccc2ccccc12)N1Cc2ccccc2-n2nncc2C1	x	x	x	5	x	x	x	x	x
Oc1ccc(/C=N/NP(=S)(c2ccccc2)c2ccccc2)cc1	26	23	26	-1	56*	42	74*	65*	57*
COc1cc(-n2c(=S)[nH]c3ccccc3c2=O)c(Cl)cc1Cl	23	-7	25	0	19	52*	x	x	x	tim23-1 confirm=38
CN1CCC(c2c[nH]c3ccc(O)cc23)CC1	x	x	x	-3	x	x	x	x	x
COc1cccc(NP(=O)(Oc2ccccc2Cl)Oc2ccccc2Cl)c1	21	27	15	-1	9	20	x	x	x
CCCCCCCCCCCCCCCC[N+](C)(C)C	29	x	-15	5	60*	44	53*	55*	59*
SMILES	TIM10 inh	NALP1 inh	tim10-1 inh	V-ATPase pH	NALP3 yeast inh	tim23-1 inh	NALP3 yeast conf	Casp1 ASC ctr	NALP3 yeast rt	others
N#CC(C#N)=Cc1ccc(-c2ccccc2)o1	31	35	18	x	73*	26	74*	x	x
CC1(C)C2SCC(=O)N2CCN1CC(=O)NN (centres undefined)	11	8	-1	-1	12	14	x	x	x
O=c1c2ccccc2nc(/C=C/c2ccc(O)cc2)n1-c1ccccc1O	4	-4	14	-2	-1	31	x	x	x
C[N+](C)(C)CC(=O)Nc1ccc(Cl)cc1C(=O)c1ccccc1	-17	6	-14	3	7	-5	x	x	x
CCOC(C(=O)OCCCN(CC)CC)(c1ccccc1)c1ccccc1	-1	16	7	-5	23	5	x	x	x
CN[C@H]1C[C@H]2O[C@@](C)([C@H]1OC)n1c3ccccc3c3c4c(c5c6ccccc6n2c5c31)C(=O)NC4	74*	92*	58*	x	97*	64*	99*	x	x	tim10-1 conf=44*;tim10 confirm=67*;tim23-1 confirm=70*
CC(C)(C)c1cc(C=C(C#N)C#N)cc(C(C)(C)C)c1O	70*	x	78*	4	76*	62*	91*	98*	96*	tim10-1 conf=82*;tim10 confirm=83*;tim23-1 confirm=72*
Cc1ccccc1-n1c(/C=C/c2ccccn2)nc2ccccc2c1=O	7	-5	34	-4	18	52*	x	x	x	tim23-1 confirm=43*
O=S(=O)(NC1CCCCCCC1)OCC(Cl)(Cl)Cl	26	12	27	1	40	50*	x	x	x	tim23-1 confirm=59*
Cc1c(-c2cccc(Cl)c2)nc2ccccc2c1C(=O)N1CCC2(CC1)OCCO2	23	19	26	1	77*	28	45	21	13

Source: PubChem (several laboratories)
